Experimental data reported in PubChem BioAssay AID1159580 (chemical genetic matrix, 2015).
Screen size: about 5,500 compounds; about 2,000 (36%) were called active. Inconclusive results (about 18%) are left out. Rule as the data show it: active = normalized growth mostly below about 0.91 (no sharp cut-off); inconclusive = no clear call, values can overlap the other calls; inactive = mostly above about 0.92. Some of the results follow.

Test: chemical genetic growth profiling, strain panel (AID 1159580);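 also: tested at 20 µM; growth read once vehicle control cultures reached saturation at 30 °C; 1 = growth at the plate median or of vehicle wells; lower values mean less growth of the strain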
Details: S. cerevisiae deletion strains, growth OD

Measured: normalized growth

CN1CCN(C2Cc3ccccc3Sc3ccc(Cl)cc32)CC1 (configuration not stated)
inactive: locus YAL040C, strain CLN3, stronger effect = lower value 1 | locus YDR363W, strain ESC2, stronger effect = lower value 0.897 | locus YER002W, strain NOP16, stronger effect = lower value 1.04 | locus YMR307W, strain GAS1, stronger effect = lower value 1.01 | locus YNL175C, strain NOP13, stronger effect = lower value 0.915 | locus YNL197C, strain WHI3, stronger effect = lower value 0.989 | locus YNL224C, strain SQS1, stronger effect = lower value 1.01 | locus YPL055C, strain LGE1, stronger effect = lower value 0.923
active: locus YAL013W, strain DEP1, stronger effect = lower value 0.883 | locus YJR075W, strain HOC1, stronger effect = lower value 0.881 | locus YNL153C, strain GIM3, stronger effect = lower value 0.587 | locus YOR083W, strain WHI5 (second series), stronger effect = lower value 0.668
